Data as given in PubChem BioAssay AID624330 (Southern Research Specialized Biocontainment Screening …, 2012).
Screen size: about 340,000 compounds; about 2,100 (0.62%) were called active.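 The calls were made as follows: active = first-screen hits whose inhibition reached a set limit at any dose in the follow-up dose series; inconclusive = inhibition above the set first-screen limit but never retested; inactive = the rest.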 Not all results are given here. Results with a measured potency or affinity are listed apart.

What follows are compounds tested against Rac GTPase-activating protein 1 (Homo sapiens) (UniProt Q9H0H5) (assay: MgcRacGAP GTPase-activating activity inhibitors, confirmation, biochemical, ADP Hunter fluorescence, primary and confirmatory (AID 624330;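 also: fluorescence reports GDP produced by GAP-driven GTP hydrolysis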)). Conditions: MgcRacGAP-stimulated Rac1 GTP hydrolysis, at 30 µM, stronger effect = higher value, GST-tagged Rac1 F28L mutant substrate.
Chain of Rac GTPase-activating protein 1 (Homo sapiens) (Q9H0H5 whole entry, looked up): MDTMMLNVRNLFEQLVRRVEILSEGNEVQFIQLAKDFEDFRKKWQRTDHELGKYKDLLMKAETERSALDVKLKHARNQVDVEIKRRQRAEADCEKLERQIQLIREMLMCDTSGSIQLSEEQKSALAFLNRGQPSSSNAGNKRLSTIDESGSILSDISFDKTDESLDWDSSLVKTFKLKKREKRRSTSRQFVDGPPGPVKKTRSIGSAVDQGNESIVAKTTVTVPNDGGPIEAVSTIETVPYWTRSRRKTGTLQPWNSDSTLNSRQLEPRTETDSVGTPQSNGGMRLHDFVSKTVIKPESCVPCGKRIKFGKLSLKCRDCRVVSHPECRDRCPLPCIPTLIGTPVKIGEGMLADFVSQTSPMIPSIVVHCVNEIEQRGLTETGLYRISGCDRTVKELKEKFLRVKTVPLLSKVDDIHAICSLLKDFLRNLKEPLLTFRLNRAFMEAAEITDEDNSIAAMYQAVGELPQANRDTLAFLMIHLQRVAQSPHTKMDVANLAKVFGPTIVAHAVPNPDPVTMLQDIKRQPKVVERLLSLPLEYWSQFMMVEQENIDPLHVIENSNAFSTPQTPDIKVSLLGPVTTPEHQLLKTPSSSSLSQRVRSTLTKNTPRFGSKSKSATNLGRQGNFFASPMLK

inhibition, inactive:
COc1cc(/C=C/C(=O)OCC(=O)NCCCc2ccccc2)cc(OC)c1OC 2.15%
COc1ccc(/C=C/C(=O)OCC(=O)NCCCc2ccccc2)cc1OC 1.47%
O=C(NCCc1c[nH]c2ccccc12)C(=O)NCC(c1ccco1)N1CCN(c2ccc(F)cc2)CC1 (centres undefined) 5.54%
C[C@@H]1CN([C@@H](C)CO)C(=O)c2cc(-c3ccccc3F)cnc2O[C@H]1CN(C)Cc1cccc(F)c1 5.55%
COc1cccc2c(C)c(C(=O)O)[nH]c12 7.15%
COc1ccc(OC)c2c(C)cc(C)nc12 4.59%
COc1ccc(N(CC(=O)Nc2ccc(OC)c(OC)c2)S(=O)(=O)c2ccccc2)cc1Cl 12.2%
CCc1ccc(CN2CCN(C(=O)c3cccc(OC)c3OC)CC2)cc1 23.3%
COc1ccc(C(=O)N2CCN(C3CCC(c4ccccc4)CC3)CC2)cc1OC (centres undefined) 23.6%
CCOC(=O)C1CCN(Cc2ccc(OC)c(OCc3ccccc3)c2)CC1 27.7%
COc1cc(OC)cc(C(=O)N2CCN(C3CCN(Cc4ccccc4)CC3)CC2)c1 29%
COc1cc(C(=O)N2CCN(CCCc3ccccc3)CC2)cc(OC)c1OC 15.2%
CCOC(=O)C1CCN(Cc2ccc(OCc3ccccc3)c(OC)c2)CC1 15.7%
COc1ccc(C(=O)N2CCN(C(=O)Cc3ccccc3)CC2)cc1OC 3.19%
COc1ccccc1C(=O)N1CCN(C2CCN(Cc3ccccc3)CC2)CC1 19.4%
CCn1c(Cc2cccs2)nnc1SCC(=O)Nc1ccc(OC)c(OC)c1 7.07%
O=C(CCCn1c(=O)oc2ccccc21)N1CCc2ccccc2C1 8.41%
O=C(CSc1nccc(=O)[nH]1)Nc1cccc2ccccc12 8.22%
Cc1cc(C)cc(NS(=O)(=O)c2ccc3[nH]c(=O)ccc3c2)c1 6.34%
CCCCN(C(=O)c1cccc(-c2ccc(OC(C)=O)cc2)c1)c1c(N)n(CCC)c(=O)[nH]c1=O 8.17%
CCc1c(C)c2ccc(O)c(CN(C)C)c2oc1=O 3.54%
CC(C)c1cc(C(F)(F)F)n2nc(C(=O)Nc3ccc(-n4cnnn4)cc3)cc2n1 0.65%
CCc1cc(C(=O)N2CCCC(CNC(=O)c3ccc(-c4ccccc4)cc3)C2)no1 (centres undefined) 1.46%
O=C(COC(=O)c1ccc(O)cc1O)Nc1cccc2ccccc12 4.44%
CC12CCC(=O)C=C1C(F)CC1C2C(O)CC2(C)C1CCC2(O)C(=O)CO (centres undefined) -2.17%
COc1ccc(C2Nc3cccc4cccc(c34)N2)cc1 16%
Oc1ccccc1C1Nc2cccc3cccc(c23)N1 26.2%
COc1ccc(Br)cc1C1Nc2cccc3cccc(c23)N1 13.1%
COc1cc(C2Nc3cccc4cccc(c34)N2)cc(OC)c1O 12.2%
O=C(Oc1cccc2cccnc12)c1ccco1 12.4%
COCC(=O)N(Cc1cc2cc(C)ccc2[nH]c1=O)c1ccc(C)c(C)c1 16.2%
O=[N+]([O-])c1ccc(Cl)c(S(=O)(=O)/N=C(/c2ccccc2)N2CCOCC2)c1 2.34%
Cc1ccccc1C(=O)N1CCC(C(=O)NCc2ccc(Cl)cc2)CC1 8.11%
CC(OC(=O)CC1CCCCC1)C(=O)Nc1ccc(S(N)(=O)=O)cc1 (centres undefined) 1.14%
Cc1cc(C)c(C)c(S(=O)(=O)Nc2ccc(C(N)=O)cc2)c1C 13.9%
Cc1cc(C)c(S(=O)(=O)Nc2ccccc2)c(C)c1 -2.09%
Cc1cc(C)c(C)c(S(=O)(=O)Nc2ccc(OCC(=O)O)cc2)c1C -3.75%
CC(=O)c1ccc(NS(=O)(=O)c2c(C)cc(C)cc2C)cc1 2%
O=C(NC1CC1)c1ccc(CN(c2ccccc2)S(=O)(=O)c2ccccc2)cc1 5.44%
O=C(Nc1cccc(-c2ccc(N3CCOCC3)nn2)c1)c1ccc(Cl)cc1 3.67%
CCc1c(C)nc(SCC(=O)N2CCN(c3ccccc3)CC2)[nH]c1=O 13%
Cc1ccc(N=Cc2cc(Cc3ccccc3Cl)cc([N+](=O)[O-])c2O)c(O)c1 20.2%
O=[N+]([O-])c1cc(Cc2ccccc2)cc(C=Nc2ccc(N3CCOCC3)cc2)c1O 27.8%
O=C(COC(=O)c1cnccn1)NCCc1ccc(Cl)cc1 8.82%
CCOc1ccc(C(=O)NNC(=O)C2CC(=O)N(c3ccc(C)cc3)C2)cc1 (centres undefined) 5.17%
Oc1ccc(/C=N/Nc2ccnc3cc(Cl)ccc23)c(O)c1 17.9%
O=C(O)c1ccc(/C=N/Nc2ncc(Cl)cc2Cl)cc1 2.45%
Fc1ccc(/C=N/Nc2nccnc2Cl)cc1 15.7%
Clc1cnc(N/N=C/c2ccncc2)c(Cl)c1 3.41%
Clc1nccnc1N/N=C/c1ccc(Br)cc1 13.4%
Oc1ccccc1/C=N/Nc1nccnc1Cl 5.4%
CCC(NC(=O)c1ccccc1NC(=O)C(C)(C)C)C(=O)N1CCCC1 (centres undefined) 7.5%
CCN(C(=O)CSc1nc2cc(S(=O)(=O)N(CC)CC)ccc2n1CC)C1CCS(=O)(=O)C1 (centres undefined) 0.8%
COCCN(C(=O)c1cccc(-n2cnnn2)c1)c1c(N)n(CC(C)C)c(=O)[nH]c1=O 5.99%
CCc1cc(C(=O)N2CCN(S(=O)(=O)c3ccc(Cl)cc3)CC2)sc1C 1.55%
O=C(c1cc(S(=O)(=O)N2CCCCC2)ccc1N1CCOCC1)N1CCN(Cc2ccccc2)CC1 7.61%
NC(=S)NNC(=O)[C@@H]1CCCC[C@@H]1C(=O)O 11.2%
C=CCOc1cccc(/C=N/NC(=O)CN2CCCCC2)c1 8.26%
O=C(C[C@H]1C/C=C\C[C@@H](Cc2ccc(F)cc2)C(=O)OC[C@H]2CCCN2C1=O)N[C@@H](CO)Cc1ccccc1 4.35%
